# PubChem BioAssay (NCI)
# Where “and” joins values, the source holds several entries; their conditions need not be identical. Identical values can stand only once. This is part of a sample that, as a whole, favours compounds with a hit. Of some 83,000 tested, about 20% had one in any assay.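 Plates (96-well) were seeded with cells, treated with compound at one concentration, and incubated for 48 hours before percent growth was determined.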 Calls of active or inactive are those of the source. The calls were made as follows: active = growth percent below 10; inactive = the rest.
# System: MDA-MB-468 breast
# Assay: NCI-60 one-dose screen, 48 h (100 = growth as untreated, 0 = no growth, -100 = all killed)
# Details: 10 µM unless noted
row,SMILES,growth
1,O=c1[nH][n+](-c2ccc(Br)cc2)no1,86.1% (inactive)
2,N#Cc1c(N)nc(Cl)c(C#N)c1C(=O)c1ccccc1,-6.56% (active)
3,O=C(/C(=C\c1c(-c2ccccc2)[nH]c2ccccc12)S(=O)(=O)c1ccccc1)c1ccccc1,32.9% (inactive)
4,c1ccc(N2N=C(c3cccc(Nc4ccncc4)c3)CC2c2ccc3c(c2)OCO3)cc1 (stereo not given),15.1% (inactive)
5,Cn1cc(-c2nn3cc(-c4ccncc4)nc3s2)c2cc(Cl)ccc21,64.8% (inactive)
6,COc1cc(OC)c2c(c1)c1nc3cc(C)c(C)cc3nc1n2CCN(C)C,117% (inactive)
7,CN(C)c1ncnc2c1nnn2C1OC(CO)C(O)C1O (stereo not given),-26.5% (active)
8,CN(C)CCOc1cccc(-c2nc3sccn3c2-c2ccnc(S(C)(=O)=O)n2)c1,92% (inactive)
9,O=C(Nc1ccc2c(ccn2Cc2ccccn2)c1)c1cnccn1,103% (inactive)
10,c1cnc2ccc3ncccc3c2c1,122% (inactive)
11,CCN(CC)CCN(CCN(CC)CC)c1ccccc1,92% (inactive)
12,CC(=O)Nc1c(I)c(NC(C)=O)c(I)c(C(=O)O)c1I,115% (inactive)
13,CCOC(=O)C(=Cc1c(-c2ccccc2)[nH]c2ccccc12)C(=O)OCC,12.8% (inactive)
14,Cc1nn(-c2ccccc2)c2ncc3c(c12)C(=O)N(Cc1ccccc1)C3=O,77.8% (inactive)
15,NC(CSC(c1ccccc1)(c1ccccc1)c1ccccc1)C(=O)O (stereo not given),32.7% (inactive)
16,O=C(N(c1ccccc1)c1ccccc1)n1cc(I)c2nc(Cl)nc(Cl)c21,27.8% (inactive)
17,CC(=O)N1N=C(CCC(=O)c2nc3ccc([N+](=O)[O-])cc3[nH]2)OC1c1ccc(O)cc1 (stereo not given),108% (inactive)
18,COc1ccc(C(c2cc(OC)c(OC)c(OC)c2)n2cncn2)cc1O (stereo not given),7.88% (active)
19,COc1cc2ncnc(Nc3ccc(F)c(Cl)c3)c2cc1OCC(=O)N1CCN(c2ccc(F)cc2)CC1,-7.58% (active)
20,C#C[C@@]1(O)[C@@H](CO)O[C@@H](n2cc(Br)c3c(N)ncnc32)[C@@H]1O,-45.1% (active)

row,SMILES,growth
1,CCOC(=O)c1c(C)nc2c(c1N)C(=O)C(=O)N2Cc1ccc(C(F)(F)F)cc1,77.8% (inactive)
2,CC(CN=Cc1ccccc1O)N=Cc1ccccc1O (stereo not given),115% (inactive) and 98% (inactive)
3,CCOc1cc2ncc(C#N)c(Nc3ccc(OCc4ccccn4)c(Cl)c3)c2cc1NC(=O)/C=C/CN(C)C,-35.1% (active)
4,CN(C)C(=S)N(C)C,114% (inactive)
5,COc1cc2c(c(OC)c1OC)C(=O)N[C@@H]1[C@@H](O)[C@@H](O)[C@H](O)C[C@@H]21,102% (inactive)
6,COc1ccc2c(c1)[nH]c(=O)c1c3cc(OC)c(OC)cc3cn21,11.4% (inactive)
7,COc1cc(/C=C/C(=O)c2ccc(-n3cc(CN4CCN(c5cc6c(cc5F)c(=O)c(C(=O)O)cn6C5CC5)CC4)nn3)cc2)cc(OC)c1OC,72.5% (inactive)
8,CCCCn1sc(=O)n(Cc2ccc(CNC(=O)OCc3ccc4c(Cl)cc(Cl)c(O)c4n3)cc2)c1=O,72.4% (inactive)
9,Nc1c(C(=O)Nc2ccncc2)sc2nc3c(cc12)CCCCC3,54.2% (inactive)
10,CCCCCOc1ccc(/C=N/Nc2cc(C)nc3ccc(Br)cc23)cc1,-15.1% (active)
11,O=C(NCCCNc1cc(-c2cn(-c3ccccc3)nc2-c2cccc(O)c2)ccn1)Nc1ccc(F)cc1,-19.4% (active)
12,CSc1nc(Nc2cccc(NC(=O)CCl)c2)c(C#N)c(-c2cccc([N+](=O)[O-])c2)n1,-10.8% (active)
13,CN(Cc1cnc2nc(N)nc(N)c2n1)c1ccc(C(=O)NC(CCC(=O)O)C(=O)O)cc1Br (stereo not given),42.4% (inactive)
14,C=C1C(=O)O[C@H]2[C@H]1CC/C(COC(=O)NCCc1ccc(Br)cc1)=C\CC[C@@]1(C)O[C@@H]21,4.63% (active)
15,C#C[C@@]1(O)[C@@H](CO)O[C@@H](n2cc(F)c3c(N)ncnc32)[C@@H]1O,-46.2% (active)
16,Cc1ccc(/C=C/C(=N/N=C(N)N)c2ccccc2)cc1,-6.79% (active)
17,O=[N+]([O-])c1ccc(/C(=C/c2ccccc2)[n+]2ccccc2)cc1,101% (inactive)
18,CCOC(=O)c1c(C)nc2ccccc2c1/C=C/c1cccs1,-2.39% (active)
19,CCOC(=O)/C(C#N)=C\c1c[nH]c2ccccc12,97.4% (inactive)
20,CC(C)(C)c1cc(Br)cc(C(C)(C)C)c1O,110% (inactive)
